Assay results as given in PubChem BioAssay (NCI).
This is part of a sample that, as a whole, favours compounds with a hit. Of some 79,000 tested, about 15% had one in any assay. Calls of active or inactive are those of the source. No stated cut-off is given here; in the data, active means growth inhibition above about 70%; inactive means the rest.

Tests used:
[1] = NCI Yeast Anticancer Drug Screen. Data for the rad50 strain (AID 155);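 further: 0% = growth of vehicle-only cultures of the same strain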; settings: S. cerevisiae rad50 strain growth inhibition, active compounds read high
Summary of the method: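 Inhibition values express reduced yeast growth in compound-treated cultures relative to vehicle-treated controls.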

[2] = NCI Yeast Anticancer Drug Screen. Data for the mec2-1 strain (AID 157); settings: S. cerevisiae mec2-1 strain, active compounds read high
Summary of the method: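 Using mec2-1 yeast: add compound, measure growth, express inhibition versus vehicle-treated cultures.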

[3] = NCI Yeast Anticancer Drug Screen. Data for the sgs1 mgt1 strain (AID 161);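 further: 0% = growth of cultures given vehicle only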; settings: S. cerevisiae sgs1 mgt1 strain, active compounds read high
Summary of the method: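 Percent growth inhibition was derived by comparing compound-exposed mutant yeast with vehicle-exposed cultures. The strain carries alterations in DNA damage repair.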

[4] = NCI Yeast Anticancer Drug Screen. Data for the cln2 rad14 strain (AID 165);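 further: 0% = growth equal to vehicle treated cultures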; settings: S. cerevisiae cln2 rad14 strain, active compounds read high
Summary of the method: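 Yeast strain cln2 rad14, bearing defects in cell cycle control and DNA repair, serves as the test system; values reflect growth inhibition compared with vehicle.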

[5] = NCI Yeast Anticancer Drug Screen. Data for the bub3 strain (AID 167); settings: S. cerevisiae bub3 mutant strain, active compounds read high
Summary of the method: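 Steps: expose the mutant yeast strain to compound; grow alongside vehicle-treated cultures; measure growth; express inhibition against the vehicle cultures.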

[6] = NCI Yeast Anticancer Drug Screen. Data for the mlh1 rad18 strain (AID 175); settings: S. cerevisiae mlh1 rad18 strain growth inhibition, active compounds read high
Summary of the method: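 Steps: expose repair-defective yeast to compound; measure growth; express inhibition against vehicle-treated controls.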

[7] = at 5.0 µM (retest, dose inferred, filed as 0.5)
[8] = at 50.0 µM (retest, dose inferred, filed as 5.0)

Measured: growth inhibition

O=C(CCl)OCC(Cl)Cl
inactive: [1]; [7] 3% | [1]; [8] 2% | [1]; at 50.0 µM 1.25% | [2]; [7] 4% | [2]; [8] 2% | [2]; at 50.0 µM -2.5% | [3]; [7] 1% | [3]; [8] 6% | [3]; at 50.0 µM 10.4% | [4]; [7] 2% | [4]; [8] -4% | [4]; at 50.0 µM 19.6% | [5]; [7] -2% | [5]; [8] -3% | [5]; at 50.0 µM 6.65% | [6]; [7] 9% | [6]; [8] 3% | [6]; at 50.0 µM 20.6%

Clc1ccc2c(NCCCCN3OC3c3ccccc3)ccnc2c1 (stereo not given)
active: [6]; [8] 84%
inactive: [1]; [7] 30% | [1]; [8] 67% | [1]; at 50.0 µM 58.2% | [2]; [7] 22% | [2]; [8] 56% | [2]; at 50.0 µM 48.6% | [3]; [7] 23% | [3]; [8] 57% | [3]; at 50.0 µM 67.5% | [4]; [7] 11% | [4]; [8] 32% | [4]; at 50.0 µM 11.3% | [5]; [7] 24% | [5]; [8] 43% | [5]; at 50.0 µM 34.2% | [6]; [7] 30% | [6]; at 50.0 µM 35.2%

Cc1ccc2ccccc2c1NC1=NCCO1
inactive: [1]; [7] 24% | [1]; [8] 45% | [1]; at 50.0 µM -15.6% | [2]; [7] 25% | [2]; [8] 20% | [2]; at 50.0 µM -10.9% | [3]; [7] 21% | [3]; [8] 11% | [3]; at 50.0 µM -5.65% | [4]; [7] 17% | [4]; [8] 26% | [4]; at 50.0 µM 17% | [5]; [7] 18% | [5]; [8] 6% | [5]; at 50.0 µM 11.8% | [6]; [7] 30% | [6]; [8] 17% | [6]; at 50.0 µM -10.1%

S=P(Nc1ccccc1)(Nc1ccccc1)Nc1ccccc1
inactive: [1]; [7] 21% | [2]; [7] 18% | [3]; [7] 12% | [4]; [7] 7% | [5]; [7] 19% | [6]; [7] 23%
active: [1]; [8] 94% | [1]; at 50.0 µM 96.8% | [2]; [8] 94% | [2]; at 50.0 µM 98% | [3]; [8] 95% | [3]; at 50.0 µM 96.8% | [4]; [8] 94% | [4]; at 50.0 µM 97.7% | [5]; [8] 92% | [5]; at 50.0 µM 98.2% | [6]; [8] 94% | [6]; at 50.0 µM 96.8%

N#Cc1ccc(N=Cc2c([O-])ccc3ccccc23)cc1.[C-]#[O+].[C-]#[O+].[Ir]
inactive: [1]; [7] 8% | [1]; [8] 8% | [2]; [7] 1% | [2]; [8] 1% | [2]; at 50.0 µM 59.5% | [3]; [7] 2% | [3]; [8] 2% | [3]; at 50.0 µM 61.8% | [4]; [7] 0% | [4]; [8] 0% | [4]; at 50.0 µM 50.2% | [5]; [7] 1% | [5]; [8] 1% | [6]; [7] 13% | [6]; [8] 13%
active: [1]; at 50.0 µM 82.6% | [5]; at 50.0 µM 74.7% | [6]; at 50.0 µM 75.8%

[Cl][Hg][Cl].c1cnccn1
active: [1]; [8] 97% | [1]; at 50.0 µM 92.2% | [2]; [8] 98% | [2]; at 50.0 µM 93.8% | [3]; [7] 99% | [3]; [8] 99% | [3]; at 50.0 µM 94.3% | [4]; [7] 80% | [4]; [8] 97% | [4]; at 50.0 µM 93.2% | [5]; [7] 99% | [5]; [8] 99% | [5]; at 50.0 µM 93.2% | [6]; [8] 99% | [6]; at 50.0 µM 93%
inactive: [1]; [7] 39% | [2]; [7] 40% | [6]; [7] 32%

OC1CCCC[CH]1[Hg][Cl] (stereo not given)
inactive: [3]; at 50.0 µM 49.2%
active: [1]; [7] 99% | [1]; [8] 99% | [1]; at 50.0 µM 99.3% | [2]; [7] 100% | [2]; [8] 100% | [2]; at 50.0 µM 99.7% | [3]; [7] 100% | [3]; [8] 100% | [4]; [7] 99% | [4]; [8] 99% | [4]; at 50.0 µM 99.3% | [5]; [7] 100% | [5]; [8] 100% | [5]; at 50.0 µM 99.3% | [6]; [7] 100% | [6]; [8] 100% | [6]; at 50.0 µM 99.5%

[Cl][Hg][Cl]
active: [1]; [7] 99% | [1]; [8] 99% | [1]; at 50.0 µM 91.3% | [2]; [7] 100% | [2]; [8] 100% | [2]; at 50.0 µM 93.3% | [3]; [7] 100% | [3]; [8] 100% | [3]; at 50.0 µM 94% | [4]; [7] 99% | [4]; [8] 99% | [4]; at 50.0 µM 92.3% | [5]; [7] 100% | [5]; [8] 92% | [5]; at 50.0 µM 93.1% | [6]; [7] 100% | [6]; [8] 99% | [6]; at 50.0 µM 92.4%

Cc1ccc(S(=O)(=O)OC2CCC3C4CC=C5CC(SC(=N)N)CCC5(C)C4CCC23C)cc1 (stereo not given)
active: [1]; [8] 82% | [3]; [7] 96% | [3]; [8] 95% | [3]; at 50.0 µM 94.1%
inactive: [1]; [7] 67% | [1]; at 50.0 µM 47.9% | [2]; [7] 37% | [2]; [8] 28% | [2]; at 50.0 µM 29.6% | [4]; [7] 4% | [4]; [8] 6% | [4]; at 50.0 µM 3% | [5]; [7] 51% | [5]; [8] 36% | [5]; at 50.0 µM 26.1% | [6]; [7] 51% | [6]; [8] 44% | [6]; at 50.0 µM 66.3%

C(=C/P(c1ccccc1)c1ccccc1)/P(c1ccccc1)c1ccccc1.C(=CP(c1ccccc1)c1ccccc1)P(c1ccccc1)c1ccccc1.[Pt]
inactive: [1]; [7] 61% | [2]; [7] 38% | [3]; [7] 33% | [4]; [7] 36% | [5]; [7] 56% | [6]; [7] 41%
active: [1]; [8] 78% | [1]; at 50.0 µM 84.4% | [2]; [8] 92% | [2]; at 50.0 µM 90% | [3]; [8] 92% | [3]; at 50.0 µM 82.7% | [4]; [8] 82% | [4]; at 50.0 µM 86.2% | [5]; [8] 89% | [5]; at 50.0 µM 86.8% | [6]; [8] 91% | [6]; at 50.0 µM 83.4%
